Screens: PubChem, National Center for Advancing Translational Sciences (NCATS)
D3 antag – blocks the human D3 dopamine receptor; AID 652054; P35462; hit rate 2.5% among 360,000; D3R cells, DiscoveRx beta-arrestin luminescence, antagonist mode; stronger effect = lower value; max response, negative = inhibition, %; in the data active = max response below about -50%; inconclusive = no clear call, values can overlap the other calls; note: % is set by controls: 0 for no effect and ±100 for the full control effect
Target sequence (P35462 whole entry, looked up): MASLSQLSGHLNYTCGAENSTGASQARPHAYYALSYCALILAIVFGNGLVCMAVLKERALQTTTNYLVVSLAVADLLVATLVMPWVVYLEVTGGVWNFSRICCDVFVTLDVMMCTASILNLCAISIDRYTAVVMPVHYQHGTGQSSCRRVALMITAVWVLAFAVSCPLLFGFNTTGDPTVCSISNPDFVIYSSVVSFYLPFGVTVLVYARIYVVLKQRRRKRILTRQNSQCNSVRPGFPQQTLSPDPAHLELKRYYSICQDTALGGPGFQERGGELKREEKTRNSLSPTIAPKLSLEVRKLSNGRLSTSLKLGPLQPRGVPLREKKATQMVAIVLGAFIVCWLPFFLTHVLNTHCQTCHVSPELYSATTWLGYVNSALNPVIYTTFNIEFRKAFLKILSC
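Cells plated overnight at 1500 cells/well, then exposed to library compounds with dopamine controls for 90 minutes at 37 degrees C. DiscoveRx reagent added for 30–60 minutes at room temperature; luminescence read, quantitative HTS format.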
D3 ag – activates the human D3 dopamine receptor | P35462 | max activation, % | hit rate 0.58% among 410,000 | D3R DiscoveRx beta-arrestin cells, luminescence, 90 min; in the data active = max activation above about 30%; note: 0% is about no effect
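Agonist-mode cell screen: cells plated at 1500/well and incubated overnight at 37 °C, then exposed to library compounds for 90 min at 37 °C. Detection reagent was added for 30–60 min at room temperature, and luminescence was read.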
D1 antagonist – blocks dopamine activation of the human D1 receptor. P21728. HEK293 TREx D1 cells, calcium flux, dopamine EC80; stronger effect = lower value. activity change, negative = inhibition, % at 10 µM. hit rate 3.2% among 360,000; in the data active = activity change below about -30%; note: % is set by controls: 0 for no effect and ±100 for the full control effect
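Compound effects on dopamine-evoked calcium signalling were measured in tetracycline-induced HEK293 Trex D1 cells. Dopamine at EC80 followed a 180 s compound pre-read, and fluorescence was tracked kinetically for 180 s more.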
D1 PAM – potentiators of human D1 dopamine receptor. hit rate 0.036% among 360,000. AID 504651. potentiation, % at 10 µM. P21728. HEK293 TREx D1 cells, calcium flux, dopamine EC20 potentiation; in the data active = potentiation above about 30%; note: 0% is about no effect
D1 agonist – agonists of human D1 dopamine receptor | P21728 | HEK293 T-REx D1 cells, calcium flux, agonist mode | activation, % at 2 µM | hit rate 1% among 360,000 | AID 504660; in the data active = activation above about 30%; note: 0% is about no effect
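Agonism was scored from calcium flux recorded over 180 s (1 read/s) after pintool compound addition, following a 10-cycle baseline. Cells were inducible force-coupled HEK293 TREx D1, plated overnight at 30 C and loaded with no-wash calcium dye.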
The depositor's hits bear a star; ? = inconclusive; . = no result given. Rows were chosen to be rich in hits. Some 6.1% of all compounds tested hit in one or more screens of this group.

SMILES	D3 antag	D3 ag	D1 antagonist	D1 PAM	D1 agonist
Cc1cc(NC(=O)CSc2nc3cc4c(cc3c(=O)n2CCc2ccccc2)OCO4)no1	-53*	2	21	1	0
NNc1nc(N)c2c(n1)-c1ccccc1CC21CCCC1	-52*	-22	2	0	1
COc1ccc(CNC(=O)c2cc3ccccn3n2)c(OC)c1	.	-12	-17	-1	4
COc1ccccc1N1CCN(C2CCCN(Cc3cccc(O)c3)C2)CC1 (centres undefined)	-10	-20	-50*	1	-1
CCOc1ccccc1NC(=O)COC(=O)CN(C)S(=O)(=O)c1ccc(C)cc1	21	-3	-45*	-8	25
Cc1ccc(CN(Cc2ccco2)C(=S)NCC(=O)NC2CC2)cc1	-6	3	-31*	-2	2
CC(C)c1nnc(N2C(=O)C(O)=C(C(=O)c3cccs3)C2c2ccccc2)s1 (centres undefined)	-6	7	.	2	270*
Cc1ccc(CC2(c3ccccc3)NC(=O)NC2=O)cc1 (centres undefined)	-6	-6	.	.	.
Cc1cc2c(s1)c1cnn(Cc3c(F)c(F)c(C(F)(F)F)c(F)c3F)c(=O)c1n2C	.	.	7	1	1
COc1cccc(CNC(=O)Cc2c(C(=O)O)c(C)cn2C)c1	.	8	36	3	3
C#CCOc1ccc(C2C(C#N)=C(N)Oc3cc(O)ccc32)cc1 (centres undefined)	11	0	-4	4	4
COc1ccc(C(=O)Nc2cccc(-c3cn4ccsc4n3)c2)c(OC)c1	.	63*	-17	-3	0
COc1ccc(NCc2cc3cc4c(cc3n(CC(=O)Nc3ccccc3)c2=O)OCO4)cc1	.	-24	-1	4	134*
O=C(Nc1cccc(Br)c1)c1ccc(Cl)c(S(=O)(=O)N2CCOCC2)c1	17	12	5	2	0
COc1ccccc1N1CCN(C2CCCN(C(=O)c3cc(C(C)C)on3)C2)CC1 (centres undefined)	-62*	-2	.	.	.
Cc1[nH]c(C)c(S(=O)(=O)N2CCN(c3ccc(Cl)cc3)CC2)c1C(=O)N1CCCC1	4	1	-34*	0	0
CC(C)c1ccc(-c2noc(SCC(=O)N3CCCCC3C)n2)cc1 (centres undefined)	.	0	-2	-1	9
Cc1ccc(-c2cc(C(=O)N3CC4(C)CC3CC(C)(C)C4)no2)cc1 (centres undefined)	19	0	.	.	.
CCc1ccccc1N1CC(c2nc3ccccc3n2CC(C)C)CC1=O (centres undefined)	.	-9	21	-2	-1
CC(C)(C)C1CCc2c(sc(NC(=O)C3c4ccccc4Oc4ccccc43)c2C(N)=O)C1 (centres undefined)	.	1	-2	-7	2
O=Cc1cn(CC(O)Cn2cc(C=O)c3ccccc32)c2ccccc12	16	-1	-15	-7	4
CC(C)Cn1c(N)c(C(=O)COC(=O)Cc2cccs2)c(=O)n(C)c1=O	6	4	-26	2	21
Cc1ccc(NC(=O)Nc2ccc(F)c(Cl)c2)cc1	-19	5	.	-8	4
Cc1ccc(CNC(=O)CCc2ccc(S(=O)(=O)NCC(C)C)cc2)cc1	-51*	-7	7	-2	2
Cc1ccc(Cl)cc1N1CCN(C(=O)c2noc3c2CCCC3)CC1	.	-4	-6	1	7
SMILES	D3 antag	D3 ag	D1 antagonist	D1 PAM	D1 agonist
Cc1ccccc1OCCCn1c(CCNC(=O)C2CCCCC2)nc2ccccc21	.	-27	-13	-3	11
CCNC(=O)C1(C)CCN(C(=O)c2ccccc2OC)C1 (centres undefined)	0	-7	.	.	.
COc1ccc(-c2cc(C(F)(F)F)n3nc(C(=O)N4CCCC4)cc3n2)cc1	0	0	4	-2	4
N#CC(c1ccc(Cl)cc1)c1ccc2c(C(F)(F)F)cc(C(F)(F)F)nc2n1 (centres undefined)	0	1	11	32*	4
N#Cc1cc(C(=O)c2cc(F)ccc2O)cn(Cc2ccccc2)c1=O	3	0	-33*	-13	21
O=C(/C=C/Sc1ccc(C(F)(F)F)cn1)c1ccccc1	-69*	-16	1	3	1
COc1ccc(C(=O)C[C@@H]2OC3CCCCC3N2S(=O)(=O)c2ccc(C)cc2)cc1OC (some centres undefined)	-21	-7	.	.	.
